According to article PMC11062922 (Nature Chemical Biology, 2023):
Where two headings read alike, the source gives them in different places.

What was measured:
Parameters in all cases: species or system human, MV4-11 + K-562 + COLO205 + SK-N-BE2 + OVCAR-8
[1] = test system: DDR2; settings: read-out: apparent Kd, compound concentrations: 100 nM and 1000 nM (sheet 'Samples'), n = 1
[2] = test system: LIMK1; settings: read-out: apparent Kd, compound concentrations: 100 nM and 1000 nM (sheet 'Samples'), n = 1
[3] = test system: TBK1; settings: read-out: apparent Kd, n = 1
[4] = test system: PRKX;PRKY; settings: read-out: apparent Kd, n = 1
[5] = test system: CLK2; settings: read-out: apparent Kd, n = 1
[6] = test system: PRKDC; settings: read-out: apparent Kd, n = 1
[7] = test system: TEC; settings: read-out: apparent Kd, compound concentrations: 100 nM and 1000 nM (sheet 'Samples'), n = 1
[8] = test system: GRK6; settings: read-out: apparent Kd, compound concentrations: 100 nM and 1000 nM (sheet 'Samples'), n = 1
[9] = test system: BMPR2; settings: read-out: apparent Kd; compound concentrations: 100 nM and 1000 nM (sheet 'Samples'), CATDS: 4.3596889964012502E-3; n = 1
[10] = test system: CDK13; settings: read-out: apparent Kd, compound concentrations: 100 nM and 1000 nM (sheet 'Samples'), n = 1
[11] = test system: DCTPP1; settings: read-out: apparent Kd, n = 1
[12] = test system: NEK3; settings: read-out: apparent Kd; compound concentrations: 100 nM and 1000 nM (sheet 'Samples'), CATDS: 4.0159133314047798E-3; n = 1
[13] = test system: PI4KA; settings: read-out: apparent Kd, n = 1
[14] = test system: RPS6KA5; settings: read-out: apparent Kd; compound concentrations: 100 nM and 1000 nM (sheet 'Samples'), CATDS: 4.7822949231481997E-3; n = 1
[15] = test system: STRADA; settings: read-out: apparent Kd, n = 1
[16] = test system: VDAC3; settings: read-out: apparent Kd; compound concentrations: 100 nM and 1000 nM (sheet 'Samples'), CATDS: 4.6944952504306397E-3; n = 1
[17] = test system: ACOX1; settings: read-out: apparent Kd, n = 1
[18] = test system: ILK; settings: read-out: apparent Kd, compound concentrations: 100 nM and 1000 nM (sheet 'Samples'), n = 1
[19] = test system: ADCK3; settings: read-out: apparent Kd; compound concentrations:100 nM and 1000 nM (sheet 'Samples'); n = 1
[20] = compound concentrations:100 nM and 1000 nM (sheet 'Samples')

With `COc1ccc(Nc2ncc(C#N)c(Nc3ccccc3C(N)=O)n2)cc1N1CCN(C)CC1.Cl` [GSK1558669A] as the compound, how does the potency estimated from few doses ([1]; CATDS: 6.40385177631159E-3) read?
The potency estimated from few doses was 1140 nM.

And the potency estimated from few doses ([2]; CATDS: 6.2092464562502302E-3)?
The potency estimated from few doses was 1380 nM.

And the potency estimated from few doses ([3]; compound concentrations: 100 nM and 1000 nM (sheet 'Samples'), CATDS: 1.0324038658374401E-2)?
The potency estimated from few doses was 172 nM.

How did the potency estimated from few doses ([4]; compound concentrations: 100 nM and 1000 nM (sheet 'Samples'), CATDS: 1.5379195282256401E-2) turn out when `CN(c1ccc(NC(=O)Nc2cccc(Cl)c2)cc1)c1ccnc(N)n1.Cl` [GW830707A] was run?
Its potency estimated from few doses is 134 nM.

`Clc1cc(Cl)cc(Nc2ccnc(Nc3cc(Cl)cc(Cl)c3)n2)c1` [GSK175726A] was tested. Which potency estimated from few doses ([5]; compound concentrations: 100 nM and 1000 nM (sheet 'Samples'), CATDS: 1.2027926669680101E-2) did it give?
Its potency estimated from few doses is 432 nM.

And the potency estimated from few doses ([6]; compound concentrations: 100 nM and 1000 nM (sheet 'Samples'), CATDS: 1.07981791880609E-2)?
The potency estimated from few doses was 607 nM.

With `CCOC(=O)N1CCC(n2cnc(-c3ccc(F)cc3)c2-c2ccnc(N)n2)CC1` [SB-219952] as the compound, how does the potency estimated from few doses ([1]; CATDS: 9.5517965767772696E-3) read?
The potency estimated from few doses was 979 nM.

And the potency estimated from few doses ([7]; CATDS: 8.8843344260598894E-3)?
Its potency estimated from few doses is 1200 nM.

For `O=C1N=C(NCCc2ccc(Cl)cc2)S/C1=C\c1ccc2ncccc2c1` [RO4498479-000], which potency estimated from few doses ([8]; CATDS: 6.7200037487984698E-3) is on record?
The potency estimated from few doses was 1960 nM.

And the potency estimated from few doses ([7]; CATDS: 9.3913889163932396E-3)?
The potency estimated from few doses was 646 nM.

How did the potency estimated from few doses [9] turn out when `Cn1ncc2c(N)ncnc21` [SKF-18267] was run?
The potency estimated from few doses was 1090 nM.

And the potency estimated from few doses ([10]; CATDS: 3.42159578661501E-3)?
The potency estimated from few doses was 2090 nM.

What about the potency estimated from few doses ([11]; compound concentrations: 100 nM and 1000 nM (sheet 'Samples'), CATDS: 4.22997641527893E-3) of the same compound?
Its potency estimated from few doses is 1170 nM.

What about the potency estimated from few doses ([1]; CATDS: 4.5419231694641699E-3) of the same compound?
The potency estimated from few doses was 994 nM.

And the potency estimated from few doses ([2]; CATDS: 4.4629455520233396E-3)?
Its potency estimated from few doses is 1030 nM.

What about the potency estimated from few doses [12] of the same compound?
The potency estimated from few doses was 1320 nM.

What about the potency estimated from few doses ([13]; compound concentrations: 100 nM and 1000 nM (sheet 'Samples'), CATDS: 7.2985744477334297E-3) of the same compound?
Its potency estimated from few doses is 420 nM.

What about the potency estimated from few doses ([6]; compound concentrations: 100 nM and 1000 nM (sheet 'Samples'), CATDS: 6.2124168993476997E-3) of the same compound?
Its potency estimated from few doses is 547 nM.

What about the potency estimated from few doses [14] of the same compound?
The potency estimated from few doses was 891 nM.

What about the potency estimated from few doses ([15]; compound concentrations: 100 nM and 1000 nM (sheet 'Samples'), CATDS: 3.7902262633519698E-3) of the same compound?
Its potency estimated from few doses is 1540 nM.

And the potency estimated from few doses ([3]; compound concentrations: 100 nM and 1000 nM (sheet 'Samples'), CATDS: 5.0307170658674197E-3)?
Its potency estimated from few doses is 804 nM.

And the potency estimated from few doses ([7]; CATDS: 5.5600102138742497E-3)?
The potency estimated from few doses was 665 nM.

What about the potency estimated from few doses [16] of the same compound?
Its potency estimated from few doses is 926 nM.

For `Cl.Cl.NCC(C(=O)Nc1cc(Br)c(-c2ccnc3[nH]ccc23)s1)c1ccccc1.NCC(C(=O)Nc1cc(Br)c(-c2ccnc3[nH]ccc23)s1)c1ccccc1` (centres unmarked) [GSK1269851A], which potency estimated from few doses [5, 20] is on record?
The potency estimated from few doses was 730 nM.

How did the potency estimated from few doses [17, 20] turn out when `Cc1cccc(Nc2nc(N[C@H]3CCCC[C@H]3N)ncc2C(N)=O)c1.Cl` [GSK986310C] was run?
The potency estimated from few doses was 1340 nM.

And the potency estimated from few doses [15, 20]?
The potency estimated from few doses was 2120 nM.

With `CNC(=O)c1ccccc1Nc1nc(Nc2ccc(N3CCOCC3)cc2)ncc1Cl.Cl` [GSK1576028A] as the compound, how does the potency estimated from few doses [3, 20] read?
The potency estimated from few doses was 395 nM.

How did the potency estimated from few doses ([10]; CATDS: 0.21960096407146401) turn out when `Cc1cccc2c(-c3ccncn3)c(-c3ccc(F)cc3)nn12` [GW515532X] was run?
Its potency estimated from few doses is 1800 nM.

For `O=C1NC(=O)C(N2CCc3ccccc32)=C1c1ccccc1Cl` [SB-373598], which potency estimated from few doses [6, 20] is on record?
The potency estimated from few doses was 1200 nM.

Which potency estimated from few doses ([18]; CATDS: 0.188303369583949) does the source give for `O=C1N=C(Nc2ccccc2)S/C1=C\c1ccc2ncccc2c1` [RO4493940-000] here?
Its potency estimated from few doses is 1500 nM.

Which potency estimated from few doses [6, 20] does the source give for `CN1C[C@@H]2Cn3c(c(C4=C(c5cn(C)c6ccccc56)C(=O)NC4=O)c4ccccc43)C[C@H]2C1.Cl` [RO0320234-001] here?
The potency estimated from few doses was 859 nM.

With `CCn1c(-c2nonc2N)nc2c(C#CC(C)(C)O)nc(OCCNC)cc21.Cl` [GSK949675A] as the compound, how does the potency estimated from few doses [4, 20] read?
The potency estimated from few doses was 355 nM.

How did the potency estimated from few doses ([17]; compound concentrations: 100 nM and 1000 nM (sheet 'Samples'), CATDS: 2.54235943095352E-2) turn out when `CNCC#Cc1c(F)ccc2c1/C(=C/c1[nH]ccc1OC)C(=O)N2.Cl` [RO0281601-001] was run?
Its potency estimated from few doses is 1140 nM.

How did the potency estimated from few doses [11, 20] turn out when `Cc1cccc(Nc2nc(N[C@H]3CCNC3)ncc2C(N)=O)c1.Cl` [GSK2197149A] was run?
The potency estimated from few doses was 1150 nM.

What about the potency estimated from few doses [13, 20] of the same compound?
Its potency estimated from few doses is 1420 nM.

With `CN(c1ccc(NC(=O)NCCN2CCOCC2)cc1)c1ccnc(Nc2ccc(CS(C)(=O)=O)cc2)n1.Cl` [GW830365A] as the compound, how does the potency estimated from few doses ([1]; CATDS: 5.5525356317498699E-2) read?
The potency estimated from few doses was 940 nM.

`CCN(CC)Cc1ccc(Nc2nccc(-c3cnn4ncccc34)n2)cc1` [GW780056X] was tested. Which potency estimated from few doses ([17]; compound concentrations: 100 nM and 1000 nM (sheet 'Samples'), CATDS: 2.3991726091544201E-2) did it give?
The potency estimated from few doses was 753 nM.

And the potency estimated from few doses ([10]; CATDS: 1.9982527917222499E-2)?
Its potency estimated from few doses is 1330 nM.

What does the source list for `CCn1c(-c2cccnc2O)nc2cnccc21` [SB-736715]?
potency estimated from few doses ([8]; CATDS: 1.19944612945155E-2): 2190 nM; potency estimated from few doses ([18]; CATDS: 1.2476704483333699E-2): 1980 nM; potency estimated from few doses ([13]; compound concentrations: 100 nM and 1000 nM (sheet 'Samples'), CATDS: 1.5744300181729402E-2): 1170 nM; potency estimated from few doses ([7]; CATDS: 1.49433127144414E-2): 1300 nM

Which results are given for `CCn1c(-c2nonc2N)nc2c(C#CC(C)(C)O)nc(O[C@@H](CN)c3ccccc3)cc21.O=C(O)C(F)(F)F` [GSK1007102B]?
potency estimated from few doses [19]: 1060 nM; potency estimated from few doses [4, 20]: 83.5 nM
